{"source": "PubChem BioAssay (EPA / NIEHS)", "note": "Where “and” joins values, the source holds several entries; their conditions need not be identical. Equal values may be shown once. More than one record can exist for a structure, and the calls need not agree. Calls of active or inactive are those of the source. Rule for the calls: active = hit-call score of the fitted dose curve at least 0.9, where 1 is the maximum; inactive = score below 0.9."}
{"read-out": "Matrix Metallopeptidase 1 (MMP1), MMP1 (gene 4312)", "assay": "BSK_MyoF_MMP1: BioMAP Diversity Plus: MyoF Assay for Matrix Metallopeptidase 1 (MMP1) Biomarker Activity (AID 2284268)", "conditions": "primary human lung fibroblasts", "description": "BSK_MyoF is a cell-based, multiplexed-readout assay that uses lung fibroblasts, […], with measurements taken at 24 hours after chemical dosing in a microplate: 96-well plate.BSK_MyoF_MMP1 is an assay component measured in the BSK_MyoF assay. It measures […] antibody related to regulation of gene expression using ELISA technology.Data from the assay component BSK_MyoF_MMP1 was analyzed at the endpoint, BSK_MyoF_MMP1, in the positive analysis fitting direction relative to DMSO as the negative control and baseline of activity. Using a type of binding reporter, gain or loss-of-signal activity can be used to understand protein changes. To generalize the intended target to other relatable targets, this assay endpoint is annotated to the 'protease' intended target family, where the subfamily is 'matrix metalloproteinase'.\nThe levels of cell surface (or secreted, indicated by the prefix \"s\") biomarker endpoints were measured by ELISA. Overt cytotoxicity to cells in confluent adherent cultures (all systems other than the BT system) was assessed by measuring total protein levels using sulforhodamine B (SRB) staining in parallel cultures at the time of biomarker measurements, indicated as SRB endpoints. For proliferation assays for adherent cell types, individual cell types are cultured at sub-confluence and relative cell numbers quantified by SRB staining at time points optimized for each system (48 h: 3C and CASM3C systems; 72 h: BT and HDF3CGF systems; 96 h: SAg system). SRB was performed by staining cells with 0.1% SRB after fixation with 10% TCA and reading wells at 560 nm.Viability and proliferation of PBMC (T cells) was quantified by Alamar Blue reduction for the SAg and BT systems. For PBMC viability (referred to as PBMC Cytotoxicity within the assay endpoint names), cells were plated (75,000/well in a 96-well plate) and then chemical samples added for 1 h before addition of activators, SEB and TSST-1 (20 ng/mL final concentration each). Cells were incubated for 90 h. Then, Alamar Blue (20 uL/well) (Invitrogen, Cat DAL1100) was added for 6 h, and the plates were read with a fluorescence microplate reader at 546/580 nm (excitation/emission). For PBMC proliferation, cells were plated and activated as above but incubated for only 16 h prior to addition of Alamar Blue. Plates were read after 6 h."}
{"molecule": "O=C(CC(=O)C(F)(F)C(F)(F)F)C(F)(F)F", "outcome": "inactive"}
{"molecule": "O=C(O)C(F)(F)C(F)(F)C(F)(F)C(F)(F)C(F)(F)C(F)(F)C(F)(F)C(F)(F)C(F)(F)C(F)F", "outcome": "inactive"}
{"molecule": "CCCCOCCOCCOC(=O)CCCCC(=O)OCCOCCOCCCC", "outcome": "inactive"}
{"molecule": "OCCCC(F)(F)C(F)(F)C(F)(F)C(F)(F)C(F)(F)C(F)(F)C(F)(F)F", "outcome": "inactive", "AC50": "48 µM (active)"}
{"molecule": "CC(C)(C)C(=O)CC(=O)C(F)(F)C(F)(F)C(F)(F)F", "outcome": "inactive"}
{"molecule": "O=C(O)C=C(C(F)(F)F)C(F)(F)F", "outcome": "inactive"}
{"molecule": "FC(F)(F)C(F)(F)C(F)(F)C(F)(F)C(F)(F)CCI", "outcome": "inactive"}
{"molecule": "C#C[C@]1(O)CC[C@H]2[C@@H]3CCc4cc(OC)ccc4[C@H]3CC[C@@]21C", "AC50": "20 µM (active)"}
{"molecule": "FC(F)(I)C(F)(F)C(F)(F)C(F)(F)I", "outcome": "inactive", "AC50": "52 µM (active) and 48.5 µM (active)"}
{"molecule": "FC1CC(F)(F)C(F)(F)C1(F)F", "note": "(stereo not given)", "outcome": "inactive"}
{"molecule": "FC(F)(F)C(F)(F)C(F)(F)C(F)(F)C(F)(F)C(F)(F)C(F)(F)Br", "outcome": "inactive"}
{"molecule": "C=CC(=O)OCC(F)(F)C(F)(F)C(F)(F)C(F)(F)C(F)(F)C(F)(F)C(F)(F)F", "outcome": "inactive"}
{"molecule": "OCC(F)(F)C(F)(F)C(F)(F)C(F)(F)C(F)(F)C(F)F", "outcome": "inactive"}
{"molecule": "O=C(O)C(F)(F)C(F)(F)C(F)(F)C(F)(F)F", "outcome": "inactive"}
{"molecule": "C=CC(F)(F)C(F)(F)C(F)(F)C(F)(F)C(F)(F)C(F)(F)C(F)(F)C(F)(F)F", "outcome": "inactive"}
{"molecule": "N=C(N)C(F)(F)C(F)(F)C(F)(F)C(F)(F)C(F)(F)C(F)(F)C(F)(F)F", "outcome": "inactive"}
{"molecule": "OCC(F)(F)C(F)(F)C(F)(F)F", "outcome": "inactive"}
{"molecule": "FC(F)(Br)C(F)(F)C(F)(F)C(F)(F)C(F)(F)C(F)(F)Br", "outcome": "inactive"}
{"molecule": "CCc1ccc(C(c2ccc(CC)cc2)C(Cl)Cl)cc1", "AC50": "8.65 µM (active)"}
{"molecule": "Oc1ccc(Nc2ccccc2)cc1", "outcome": "inactive"}
{"molecule": "CCN(CC)c1ccc2c(C)cc(=O)oc2c1", "outcome": "inactive"}
{"molecule": "O=C(O)C(F)(F)C(F)(F)C(F)(F)C(F)(F)C(F)(F)C(F)(F)C(F)(F)C(F)(F)C(F)(F)C(F)(F)C(F)(F)C(F)(F)C(F)(F)F", "outcome": "inactive"}
{"molecule": "O=P(O)(O)OCCC(F)(F)C(F)(F)C(F)(F)C(F)(F)C(F)(F)C(F)(F)F", "outcome": "inactive"}
{"molecule": "C=C(C)C(=O)OCC(F)(F)C(F)(F)C(F)(F)C(F)(F)C(F)(F)C(F)(F)C(F)(F)F", "outcome": "inactive"}
{"molecule": "FC(F)(F)C(F)(F)C(F)(F)N(C(F)(F)C(F)(F)C(F)(F)F)C(F)(F)C(F)(F)C(F)(F)F", "outcome": "inactive"}
{"molecule": "O=C(O)C(F)(F)C(F)(F)C(F)(F)F", "outcome": "inactive"}
{"molecule": "O[Si](c1ccccc1)(c1ccccc1)c1ccccc1", "AC50": "13.9 µM (active)"}
{"molecule": "O=C(O)C(F)(F)C(F)(F)C(F)(F)C(F)(F)C(F)(F)C(F)(F)C(F)(F)C(F)(F)C(F)(F)C(F)(F)C(F)(F)C(F)(F)F", "outcome": "inactive"}
{"molecule": "FC(F)(F)C(F)(F)C(F)(F)C(F)(F)C(F)(F)C(F)(F)CCS", "outcome": "inactive"}
{"molecule": "C=C(C)C(=O)OCC(F)(F)C(F)(F)C(F)(F)F", "outcome": "inactive"}
{"molecule": "CCCCCCC(C)OC(=O)CCCCC(=O)OC(C)CCCCCC", "note": "(stereo not given)", "outcome": "inactive"}
{"molecule": "C=C(C)C(=O)OCCC(F)(F)C(F)(F)C(F)(F)C(F)(F)C(F)(C(F)(F)F)C(F)(F)F", "outcome": "inactive"}
{"molecule": "C=CC/C=C/C/C=C/C/C=C/C", "outcome": "inactive"}
{"molecule": "Cc1ccc(S(=O)(=O)OCC(F)(F)C(F)(F)C(F)(F)C(F)(F)C(F)(F)C(F)F)cc1", "outcome": "inactive"}
{"molecule": "CCCCNc1ccccc1", "outcome": "inactive"}
{"molecule": "CCCCCCCCCCCCCCCC[N+](C)(C)Cc1ccccc1", "AC50": "2.7 µM (active)"}
{"molecule": "OCC(F)(F)C(F)(F)C(F)(F)C(F)F", "outcome": "inactive"}
{"molecule": "OCCCC(F)(F)C(F)(F)C(F)(F)F", "outcome": "inactive"}
